Assay outcomes from PubChem BioAssay.
tim23-1 inh – growth inhibitors of tim23-1 mutant yeast, primary screen, luminescence, uHTS | S. cerevisiae tim23-1 growth, BacTiter-Glo luminescence, 24 h | inhibition, % at 20 µM | actives 1.3% (n = 330,000);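 active = growth inhibition of the mutant yeast at or above 50%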;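 also: temperature-sensitive mutant grown at 25 °C; plate controls were DMSO-treated mutant yeast for no effect and medium wells lacking yeast for full effect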
PfHsp90 set2 – growth inhibition of PfHsp90-expressing yeast, primary screen, antimalarial PfHsp90 inhibitor project, S. cerevisiae, BacTiter-Glo luminescence, single point, set 2; BacTiter-Glo ATP, 48 h; yeast lacking PDR1 and PDR3 efflux regulators; inhibition, % at 9.4 µM; actives 0.32% (n = 310,000);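 active = every replicate shows inhibition above about 80%, whatever the replicate mean, limit read from the data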;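 also: 0% = DMSO neutral controls and 100% = 20 µM radicicol positive controls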
tim10-1 inh – growth inhibitors of tim10-1 mutant yeast, primary screen, luminescence, uHTS | S. cerevisiae tim10-1 ts strain growth, BacTiter-Glo, 24 h | inhibition, % at 20 µM | actives 2.2% (n = 330,000);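 active = inhibition of at least 40%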;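 also: mutant grown at 25 °C; 0% = DMSO wells with yeast and 100% = wells holding no yeast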
NLRP3 yeast inh – NALP3 inflammasome inhibitors in reconstituted yeast, primary screen, luminescence, uHTS; Yeast reconstituted NLRP3/ASC/caspase-1, beta-gal luminescence, 24 h; inhibition, % at 10 µM; actives 0.39% (n = 330,000); AID 2825, 2010;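 active = inhibition of 50% or more; inactive = inhibition below 50%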;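 also: plate controls were induced DMSO wells for no effect and uninduced yeast grown without galactose for full effect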
TIM10 inh – growth inhibitors of isogenic TIM10 control yeast, primary screen, counter-screen for tim10-1 yeast inhibitor project, luminescence, uHTS. actives 1.4% (n = 330,000). S. cerevisiae TIM10 strain growth, BacTiter-Glo luminescence, 24 h. AID 463195, 2010. inhibition, % at 10 µM;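 active = inhibition of 40% or more at the single tested concentration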;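 also: wild-type TIM10 isogenic control strain grown at permissive 25 °C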
SKKanGAS inh – S. pyogenes SKKanGAS growth inhibitors in kanamycin, primary screen, streptokinase expression inhibitor project, SKKanGAS strain, BacTiter-Glo luminescence; 6 h; inhibition, % at 7.5 µM; actives 1.3% (n = 300,000); AID 1662, 2009;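 active = mean replicate score, as percent of positive control median, at least 50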;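 also: strain carries kanamycin resistance gene driven by streptokinase promoter and grows in 40 µg/ml kanamycin; loss of luminescence reflects streptokinase promoter inhibition or plain growth inhibition; 0% = median of DMSO wells and 100% = positive control at its reference dose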
Active calls of the source: *; ? = inconclusive; / = no result given. The list is not random: actives were taken first. Their share in the collection is about 4.5%.

SMILES | tim23-1 inh | PfHsp90 set2 | tim10-1 inh | NLRP3 yeast inh | TIM10 inh | SKKanGAS inh
CC(C)NC(=O)NC(=O)CSc1nnc(COc2ccccc2F)n1C(C)C1CC2CCC1C2 (stereo not given) | 36 | -10 | 34 | 7 | 28 | 51*
COCC1CCCCN1C(=O)c1ccc2nc(Cc3ccc(OC)c(OC)c3)oc2c1 (stereo not given) | 14 | -73 | 7 | 13 | 9 | -5
CCCCCOC(=O)CC(C(=O)OCCCCC)N1CCCCC1 (stereo not given) | 22 | -4 | 22 | 1 | 5 | 13
COc1cc(/C=N/Nc2nc(C)nc3c2cnn3-c2ccccc2)ccc1O | / | -6 | / | / | / | 20
Cc1ccc(C(=O)N(CC(C)C)c2c(N)n(Cc3ccccc3)c(=O)[nH]c2=O)o1 | -8 | 1 | -11 | 8 | -9 | -8
C=CCc1c(C)nc(SC)nc1Nc1ccc(C(=O)O)cc1 | 2 | -6 | 22 | 6 | -13 | 2
COc1cc(/C=C/C(=O)O)cc(S(=O)(=O)Nc2ccc3nc(SC)sc3c2)c1OC | 7 | 9 | 12 | 5 | 10 | 2
CNc1nc(C)nc(-n2nc(C)cc2C)n1 | -8 | 4 | 10 | 10 | 14 | 1
O=C(c1ccncc1)N1CCN(S(=O)(=O)c2cccc(Cl)c2)CC1 | -9 | -34 | -20 | 19 | 5 | -3
Cc1ccc(S(=O)(=O)N(C)C)cc1NC(=O)C(C)N(C)CCOc1ccc(Cl)cc1 (stereo not given) | 34 | -19 | -3 | -2 | 17 | 0
Cc1cc(C)cc(OCC(=O)NNC(=S)NC(=O)C2CC2)c1 | 14 | ? | 23 | 31 | -13 | 87*
O=C1CC(Cc2ccccc2)C(=O)N1c1ccccn1 (stereo not given) | 6 | 8 | 10 | 1 | 15 | 1
S=c1[nH]nc(-c2cccc(Cl)c2)n1Cc1ccccc1 | 40 | -7 | 32 | 15 | 37 | -5
CCCCCCCCCCCCCCCCn1cc[n+](CC(C)=O)c1 | / | 105* | / | / | / | /
CCCCC(CC)C(=O)Nc1cc(C(=O)NCCC)ccc1N1CCC2(CC1)CC(c1ccccc1)=NO2 (stereo not given) | 28 | 8 | 14 | 19 | 17 | 23
O=[N+]([O-])c1cccnc1N1CCC(c2cc(-c3ccc(Cl)cc3Cl)n[nH]2)CC1 | 26 | -59 | 37 | 17 | 32 | 80*
CCOC(=O)C(C(=O)Cc1ccccc1)c1ccccc1 (stereo not given) | / | 20 | / | / | / | /
O=C(OCCCOC(=O)c1cc[n+]([O-])cc1)c1cc[n+]([O-])cc1 | -7 | 1 | -22 | 5 | -5 | 8
O=C(NNC(=O)c1cc(-c2ccc(Cl)c(Cl)c2)nc2ccccc12)Nc1ccccc1 | 4 | 10 | 10 | 9 | 10 | 76*
CC(C)(C)C(=O)NC(=S)NNC(=O)c1ccc(-c2ccccc2)cc1 | 49 | 104* | 8 | 44 | -31 | 91*
Oc1nc(Nc2ccc(F)cc2)sc1/C=C1\C=Nc2ccccc21 | 8 | -3 | 3 | 20 | 3 | 55*
CC12C(=O)N(c3ccc(OC(=O)c4ccco4)cc3)C(=O)C1C1c3ccccc3C2c2ccccc21 (stereo not given) | 3 | 26 | 4 | -5 | -5 | 20
CS(=O)(=O)c1ccc2nc(NC(=O)c3ccccc3)sc2c1 | 23 | 11 | 23 | 30 | 14 | 6
O=c1oc2ccccc2c(O)c1Cc1cc(Cl)c2cccnc2c1O | 8 | 90* | 19 | 3 | 5 | 84*
O=C(CCN1CCCCC1)c1ccccc1 | 21 | -5 | 10 | 0 | 5 | 4
SMILES | tim23-1 inh | PfHsp90 set2 | tim10-1 inh | NLRP3 yeast inh | TIM10 inh | SKKanGAS inh
CCOC(=O)C1=C(c2ccccc2)N=c2s/c(=C\c3cccc(O)c3)c(=O)n2C1c1cccs1 (stereo not given) | 32 | / | 31 | 10 | 29 | 54*
S=c1[nH]nc(-c2cc(-c3ccccc3)n[nH]2)n1/N=C/c1ccc(Cl)c(Cl)c1 | 9 | 1 | 7 | 15 | 8 | 22
Cc1cc(C)c(-c2noc(C(=O)OC(C)(C)C)c2C(=O)OC(C)(C)C)c(C)c1 | 6 | 9 | 24 | -10 | -5 | 72*
CCCCN1CCNC[C@@H]1c1ccccc1 | -16 | -2 | -17 | 15 | 6 | /
CCCCNc1c(-c2ccc(SC(C)CC)cc2)nc2cnccn12 (stereo not given) | 36 | 107* | -22 | 41 | -21 | /
Oc1[nH]c(N=C2N=c3ccccc3=N2)c2ccccc12 | / | 27 | / | / | / | 82*
Cc1nn(-c2ccccc2)c(C)c1/C=N/NC(=O)c1cc(-c2cccs2)[nH]n1 | 5 | -9 | 4 | 7 | -12 | 10
S=c1[nH]nc(-c2ccco2)n1/N=C/c1ccc(Cl)cc1Cl | 37 | -24 | 38 | 16 | 38 | 10
O=C(/C=C/c1ccccc1)c1cc(Br)ccc(=O)c1O | 0 | 82* | -1 | 22 | -8 | 98*
COc1ccccc1-n1c2nc3ccccc3nc2c2c(=O)n(-c3cc(C)cc(C)c3)cnc21 | 33 | -7 | 26 | 23 | 25 | 28
O=[N+]([O-])c1ccc(O)c(-c2nc(-c3ccccc3)c(-c3cccs3)[nH]2)c1 | 30 | / | 28 | -14 | 26 | 102*
Cc1occc1C(=O)N/N=C/c1c(O)ccc2ccccc12 | -9 | 30 | 20 | 14 | -18 | 94*
N/C(=N\OC(=O)CCCOc1ccccc1)c1cccc(Br)c1 | 22 | -36 | 34 | 5 | 31 | 8
O=S1(=O)N=C(Nc2ccc(N3CCOCC3)c(Cl)c2)c2ccccc21 | -11 | 28 | 2 | 8 | 14 | 50*
Oc1ccc(/C=N/Nc2ccc3ccccc3c2)c(O)c1 | 26 | -3 | 21 | 1 | 28 | 52*
O=C1CCN(S(=O)(=O)c2cc(C(F)(F)F)ccc2Cl)CC1 | 2 | 6 | -12 | 5 | -3 | /
Cc1noc(/C=C/N(C)C)c1S(=O)(=O)N1CCC(C(=O)NC(C)(C)C)CC1 | 2 | 0 | 1 | 20 | 8 | -4
CC(C)(C)C(=O)NC(=S)Nc1ccccc1N1CCCC1 | 6 | -2 | 39 | -28 | 26 | -2
COc1ccc(C/C(N)=N/OC(=O)C(c2ccccc2)c2ccccc2)cc1OC | -20 | -9 | 0 | 2 | -24 | -11
COCCn1c(SCC(=O)Nc2cccnc2Cl)nc2ccccc2c1=O | -3 | -16 | -9 | 2 | -13 | /
CCOC(=O)c1ccc(-n2c(O)c(/C=N/NC(=O)C3COc4ccccc4O3)c3ccccc3c2=O)cc1 (stereo not given) | -3 | -2 | 21 | 17 | 10 | 103*
O=C(Nc1ccc(Cl)cc1)Nc1nc(-c2ccccc2O)cs1 | -18 | -11 | -10 | 10 | 2 | 61*
